# Results published in PubChem BioAssay AID1159580 (chemical genetic matrix, 2015).
# Several values for one entry are separate records, joined by “and”; a condition that tells them apart may be missing. Equal entries are not always repeated. The whole screen tested about 5,500 compounds, of which about 2,000 (36%) were called active. About 18% were inconclusive and are not listed. No stated cut-off is given here; in the data, active means normalized growth mostly below about 0.91 (no sharp cut-off); inconclusive means no clear call, values can overlap the other calls; inactive means mostly above about 0.92. The list shows a part of the results.
# Assay: chemical genetic growth profiling, strain panel (AID 1159580);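 further: tested at 20 µM; growth read once vehicle control cultures reached saturation at 30 °C; 1 = growth at the plate median or of vehicle wells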
# Settings: S. cerevisiae deletion strains, growth OD
smiles,measurement,setting,value
C/C=C(/C(=C/C)c1ccc(O)cc1)c1ccc(O)cc1,normalized growth,"locus YAL021C, strain ccr4, stronger effect = lower value",1.02 (inactive)
same,normalized growth,"locus YAL026C, strain drs2, stronger effect = lower value",0.9 (active)
same,normalized growth,"locus YAL030W, strain snc1, stronger effect = lower value",0.978 (inactive)
same,normalized growth,"locus YBL061C, strain skt5, stronger effect = lower value",0.974 (inactive)
same,normalized growth,"locus YBR009C, strain hhf1, stronger effect = lower value",0.929 (inactive)
same,normalized growth,"locus YBR021W, strain FUR4, stronger effect = lower value",0.907 (inactive)
same,normalized growth,"locus YBR023C, strain chs3, stronger effect = lower value",0.968 (inactive)
same,normalized growth,"locus YBR171W, strain sec66, stronger effect = lower value",0.94 (inactive)
same,normalized growth,"locus YBR229C, strain ROT2, stronger effect = lower value",0.995 (inactive)
same,normalized growth,"locus YBR231C, strain swc5, stronger effect = lower value",1 (inactive)
same,normalized growth,"locus YBR279W, strain paf1, stronger effect = lower value",0.971 (inactive)
same,normalized growth,"locus YCL011C, strain gbp2, stronger effect = lower value",0.968 (inactive)
same,normalized growth,"locus YCL016C, strain dcc1, stronger effect = lower value",0.997 (inactive)
same,normalized growth,"locus YCL029C, strain bik1, stronger effect = lower value",0.823 (active)
same,normalized growth,"locus YCL069W, strain vba3, stronger effect = lower value",0.953 (inactive)
same,normalized growth,"locus YCR088W, strain abp1, stronger effect = lower value",0.989 (inactive)
same,normalized growth,"locus YDL005C, strain med2, stronger effect = lower value",0.992 (inactive)
same,normalized growth,"locus YDL035C, strain GPR1, stronger effect = lower value",0.892 (inactive)
same,normalized growth,"locus YDL040C, strain nat1, stronger effect = lower value",0.979 (inactive)
same,normalized growth,"locus YDL074C, strain BRE1, stronger effect = lower value",0.492 (active)
same,normalized growth,"locus YDL101C, strain DUN1, stronger effect = lower value",0.869 (active)
same,normalized growth,"locus YDL185W, strain tfp1, stronger effect = lower value",0.844 (active)
same,normalized growth,"locus YDL192W, strain arf1, stronger effect = lower value",0.567 (active)
same,normalized growth,"locus YDR001C, strain nth1, stronger effect = lower value",0.962 (inactive)
same,normalized growth,"locus YDR069C, strain doa4, stronger effect = lower value",0.974 (inactive)
same,normalized growth,"locus YDR101C, strain arx1, stronger effect = lower value",0.846 (active)
same,normalized growth,"locus YDR137W, strain rgp1, stronger effect = lower value",0.757 (active)
same,normalized growth,"locus YDR159W, strain sac3, stronger effect = lower value",0.923 (inactive)
same,normalized growth,"locus YDR162C, strain NBP2, stronger effect = lower value",0.561 (active)
same,normalized growth,"locus YDR195W, strain ref2",0.989 (inactive)
same,normalized growth,"locus YDR297W, strain sur2, stronger effect = lower value",0.952 (inactive)
same,normalized growth,"locus YDR318W, strain mcm21, stronger effect = lower value",0.789 (active)
same,normalized growth,"locus YDR334W, strain swr1, stronger effect = lower value",0.968 (inactive)
same,normalized growth,"locus YDR335W, strain msn5, stronger effect = lower value",0.943 (inactive)
same,normalized growth,"locus YDR388W, stronger effect = lower value",0.589 (active)
same,normalized growth,"locus YDR392W, strain spt3, stronger effect = lower value",0.905 (inactive)
same,normalized growth,"locus YDR502C, strain sam2, stronger effect = lower value",0.821 (active)
same,normalized growth,"locus YEL003W, strain gim4, stronger effect = lower value",0.949 (inactive)
same,normalized growth,"locus YEL037C, strain rad23, stronger effect = lower value",0.989 (inactive)
same,normalized growth,"locus YEL061C, strain CIN8 (second series), stronger effect = lower value",0.973 (inactive)
same,normalized growth,"locus YEL061C, strain CIN8, stronger effect = lower value",0.899 (active)
same,normalized growth,"locus YER015W, strain faa2, stronger effect = lower value",0.953 (inactive)
same,normalized growth,"locus YER016W, strain bim1, stronger effect = lower value",0.986 (inactive)
same,normalized growth,"locus YER110C, stronger effect = lower value",0.982 (inactive)
same,normalized growth,"locus YER111C, strain swi4, stronger effect = lower value",0.993 (inactive)
same,normalized growth,"locus YER155C, strain BEM2 (second series), stronger effect = lower value",0.959 (inactive)
same,normalized growth,"locus YER155C, strain BEM2, stronger effect = lower value",0.624 (active)
same,normalized growth,"locus YER167W, strain BCK2, stronger effect = lower value",0.904 (inactive)
same,normalized growth,"locus YFR010W, strain ubp6, stronger effect = lower value",0.982 (inactive)
same,normalized growth,"locus YGL078C, strain dbp3, stronger effect = lower value",0.87 (active)
same,normalized growth,"locus YGL086W, strain mad1, stronger effect = lower value",0.832 (active)
same,normalized growth,"locus YGL167C, strain pmr1, stronger effect = lower value",0.978 (inactive)
same,normalized growth,"locus YGL173C, strain kem1, stronger effect = lower value",0.927 (inactive)
same,normalized growth,"locus YGL227W, strain vid30, stronger effect = lower value",0.985 (inactive)
same,normalized growth,"locus YGL240W, strain doc1, stronger effect = lower value",0.945 (inactive)
same,normalized growth,"locus YGL248W, strain PDE1, stronger effect = lower value",0.81 (active)
same,normalized growth,"locus YGL253W, strain hxk2, stronger effect = lower value",0.971 (inactive)
same,normalized growth,"locus YGR135W, strain pre9, stronger effect = lower value",0.836 (active)
same,normalized growth,"locus YGR229C, strain SMI1, stronger effect = lower value",0.504 (active)
same,normalized growth,"locus YGR252W, strain gcn5, stronger effect = lower value",0.682 (active)
same,normalized growth,"locus YHR013C, strain ard1, stronger effect = lower value",1.15 (inactive)
same,normalized growth,"locus YHR027C, strain rpn1, stronger effect = lower value",0.979 (inactive)
same,normalized growth,"locus YHR030C, strain SLT2, stronger effect = lower value",0.691 (active) and 0.969 (inactive)
same,normalized growth,"locus YHR079C, strain IRE1 (second series), stronger effect = lower value",0.802 (active)
same,normalized growth,"locus YHR079C, strain IRE1, stronger effect = lower value",0.982 (inactive)
same,normalized growth,"locus YHR094C, strain hxt1, stronger effect = lower value",0.968 (inactive)
same,normalized growth,"locus YHR129C, strain ARP1, stronger effect = lower value",0.841 (active)
same,normalized growth,"locus YHR142W, strain chs7, stronger effect = lower value",0.943 (inactive)
same,normalized growth,"locus YHR200W, strain rpn10, stronger effect = lower value",0.845 (active)
same,normalized growth,"locus YIL066C, strain RNR3, stronger effect = lower value",0.9 (inactive)
same,normalized growth,"locus YIL073C, strain SPO22, stronger effect = lower value",0.976 (inactive)
same,normalized growth,"locus YIL125W, strain kgd1, stronger effect = lower value",0.858 (active)
same,normalized growth,"locus YIR030C, strain dcg1, stronger effect = lower value",0.958 (inactive)
same,normalized growth,"locus YJL092W, strain hpr5, stronger effect = lower value",0.971 (inactive)
same,normalized growth,"locus YJL095W, strain BCK1 (second series), stronger effect = lower value",0.944 (inactive)
same,normalized growth,"locus YJL095W, strain BCK1, stronger effect = lower value",0.497 (active) and 0.978 (inactive)
same,normalized growth,"locus YJL115W, strain asf1, stronger effect = lower value",0.984 (inactive)
same,normalized growth,"locus YJL129C, strain trk1, stronger effect = lower value",0.9 (inactive)
same,normalized growth,"locus YJL134W, strain LCB3, stronger effect = lower value",0.998 (inactive)
same,normalized growth,"locus YJL154C, strain vps35, stronger effect = lower value",0.969 (inactive)
same,normalized growth,"locus YJL164C, strain tpk1, stronger effect = lower value",0.972 (inactive)
same,normalized growth,"locus YJL166W, strain qcr8, stronger effect = lower value",0.915 (inactive)
same,normalized growth,"locus YJL168C, strain set2, stronger effect = lower value",0.979 (inactive)
same,normalized growth,"locus YJL187C, strain SWE1 (second series), stronger effect = lower value",0.814 (active)
same,normalized growth,"locus YJR043C, strain POL32, stronger effect = lower value",0.971 (inactive)
same,normalized growth,"locus YJR066W, strain TOR1, stronger effect = lower value",0.931 (inactive)
